The results in this text go back to the supplement of paper PMC6555819.

This assay has as its system VDR:RXRa (NR concentration 270 nM, RXRa partner concentration 90 nM). Nature of the assay: PBM binding z-score (relative to random genomic background probes); higher = stronger binding; sequences stand for … in GC…GCGATTGACAGCGTAGAATGAAGG
The procedure: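 Protein-binding microarray (Agilent 4x180K custom design, double-stranded 60-nt probes: 5' GC cap, 34-nt variable region, 24-nt constant primer region; full probe sequence given). Purified or IVT nuclear receptor:RXRα heterodimers (3:1 NR:RXRα, mostly 270:90 nM) or homodimers were incubated for 1 h in PBS with 2% milk and no ligand, then detected with Alexa488 antibodies. Fluorescence from o1-orientation probes (~5 replicates averaged) was converted to z-scores against 500 random hg19 background probes. Variable regions are seed direct-repeat (DR0–DR5) sites, all their single-nucleotide variants and half-site ablations.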
In the case of ACTCGGAGGACAAATGTCAGAGCTACGCCAGTGA, the PBM binding z-score is -0.292.

In the case of TCTAGTTGGTCGCGGAGGTCACACACGACGGGTA, the PBM binding z-score came to 4.55.

For ACCAGCAGGCCAAGGGTCACTCAAGATTAGTCCG, the PBM binding z-score was 2.47.

CACACTAGGTCAAAGGTCAAAGTCGAGCCAACCA had a PBM binding z-score of 6.85.

CCTCGGAGGACAGAAGGTCAGATCTGTCCGCTTT: the PBM binding z-score stood at 0.977.

As to ATCGAAGGGTCGAAGGTGAGTATACCCACCCGAA, the PBM binding z-score was 1.66.

As to CAATCTAGGTCACAGAGGTCAAAGTCCGTGCGTA, the PBM binding z-score is 8.07.

On to TCGAGTAGGTTACGAGGGCATTCAGGGATGAAGA, for which the PBM binding z-score is 2.32.

In turn, CCTACTGGGCCACGAAAGGTGATTGATTCAGTGA came in with a PBM binding z-score of -0.281.

Sequence ATACGTAGGTTAGGGTCATTCAGAAAGTAGGGAA yielded a PBM binding z-score of 4.37.

Turning to ACAGACAGGTGAGTGAAGGTCACTCAGCTGGACG, the PBM binding z-score amounted to 2.73.

Sequence CCTACTGGGCCAAAAAGGTAATTGATGCCGATAA had a PBM binding z-score of -0.157.

Consider CTATGTAGGTTAAGGGGGACATTCAGTTTGAAAG, for which the PBM binding z-score amounted to 4.95.

In the case of TCGAGTAGGTTACAGGGGCATTCAGGGATGAAGA, the PBM binding z-score was found to be 1.67.

As for AGTCAAATTTCACTAGGTAACGTAAGATTCAGCT, the PBM binding z-score was determined as 0.337.

Take CTATGTAGGTTAAGGGGGTCATTCACTTTGAAAG: the PBM binding z-score worked out at 7.21.

Sequence CAAGCTAGGTCAAGAGGTCAAAGTCCGCTTCCCG showed a PBM binding z-score of 5.9.

ATATGTAGGTTAGGGTCAATCAGAAAGTAGGGAA showed a PBM binding z-score of 3.8.

The sequence ATCGAAAGGTCGTCGAGGTGAGTATACACCGTTT returned a PBM binding z-score of 5.7.

ATATGTAGGTTAAGGTCATTCAGAAAGTAGGGAA displayed a PBM binding z-score of 4.69.

TCTTGTAGGTCAAAGGTTAAGAAAGCCGAAGCCT had a PBM binding z-score of 4.54.

Turning to ATATGTAGGTTAGGTTCATTCAGAAAGTAGGGAA, the PBM binding z-score was determined as 4.01.

As to CTATGTAGGTTAAGGGGGTTATTCAGTTTGAAAG, the PBM binding z-score turned out to be 5.71.

With ATATGTAGGTTAGGCTCATTCAGAAAGTAGGGAA, the PBM binding z-score was -0.124.

The sequence ACTTACGGGTCAACGACGTTATAGCACGCGTATA had a PBM binding z-score of 4.

Sequence CGAACTAGGTCACCAGGATAGTGAAGAGGTTGGA returned a PBM binding z-score of 1.93.

The sequence CAACCTAGGTCACGAAAGGTCAAAGTCGAATGAC yielded a PBM binding z-score of 7.15.

Regarding ATATGTAGGTGAGGGTCATTCAGAAAGTAGGGAA, the PBM binding z-score came to 3.42.

Turning to CTATGTAGGTTAAGGGGGTCTTTCAGTTTGAAAG, the PBM binding z-score is 3.93.

The sequence CCTGCTAGGTCATGGTCAGGTAATCTACAGTATG displayed a PBM binding z-score of 1.76.

Consider CCGAGTAGGATACGAGGGGGCATTCAGTGCGAAT, for which the PBM binding z-score came out at 3.32.

Regarding CTATGTAGGTTAAGGGGGTCATTTAGTTTGAAAG, the PBM binding z-score was found to be 7.32.

Consider GCTGCTCGGTCAACTGATGGTCAGCTAAAGCTCG, for which the PBM binding z-score was -0.285.

In turn, CCTTACGGGTAACTCCAGGTTATAGCATCGGAGT registered a PBM binding z-score of 0.375.

On to CCGAGTTGGTTACGAGGGGGCATTCAGTGCGAAT, for which the PBM binding z-score stood at 4.32.

For the sequence TATCCTAGGTCAGATCGGGCCAGTATACGCTATA, the PBM binding z-score is 1.51.

GCTAGTTTGTCAGTAAAAGGTCACACACCGGTCG registered a PBM binding z-score of 3.95.

CGTCGGAGGACAACAGGAGGTCAGAGCTGCCAGA registered a PBM binding z-score of 2.05.

Sequence TCTTATAGATCAATAGAGGTTAAGAAAGTGCGCT returned a PBM binding z-score of 2.03.

Sequence ATCTAAAGGTCGAAGGTGAGTATACCCACCCGAA displayed a PBM binding z-score of 2.95.
